Assay results taken from the supplement of paper PMC10849652.
The full data set covers some 8,800 targets. This sample favours those with a hit. About 0.5% of all pairs of compound and target were hits.

Key:
Experiment in all cases: log2 fold change, soluble protein after heating vs DMSO (PISA); higher = thermal stabilisation; K562 lysate, 10 uM; active = over 0.2 and 3.5 SD of the protein, either way, in both replicates (recomputed)
nilotinib = compound: Cc1cn(-c2cc(NC(=O)c3ccc(C)c(Nc4nccc(-c5cccnc5)n4)c3)cc(C(F)(F)F)c2)cn1 [nilotinib]
Method in brief: (§1)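 The values are log-two fold changes in thermal stability compared with solvent controls and come from duplicates. They were obtained by TMTpro 16plex LC-MS/MS, with channel sums equalised, on the supernatant after 21,000xg for 90 min. That supernatant came from crude K562 extract at 1 mg/mL protein treated with 10 μM compound for 30 min, heated for 3 min across 48°C-58°C, pooled and brought to 0.5% NP-40 at 4°C.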

[1] = compound: Cc1nc(Nc2n[nH]c3c2CN(C(=O)N[C@H](CN(C)C)c2ccccc2)C3(C)C)c2sccc2n1
Method in brief: as §1

dasatinib = compound: Cc1nc(Nc2ncc(C(=O)Nc3c(C)cccc3Cl)s2)cc(N2CCN(CCO)CC2)n1 [dasatinib]
Method in brief: as §1

[2] = compound: Cc1ncc(-c2ccnc(Nc3ccc(S(C)(=O)=O)cc3)n2)n1C(C)C
Method in brief: as §1

[3] = compound: Cn1cc(-c2ccc3c(c2)CCN3C(=O)Cc2cccc(C(F)(F)F)c2)c2c(N)ncnc21
Method in brief: as §1

quisinostat = compound: Cn1cc(CNCC2CCN(c3ncc(C(=O)NO)cn3)CC2)c2ccccc21 [quisinostat]
Method in brief: as §1

tipifarnib = compound: Cn1cncc1[C@@](N)(c1ccc(Cl)cc1)c1ccc2c(c1)c(-c1cccc(Cl)c1)cc(=O)n2C [tipifarnib]
Method in brief: as §1

[4] = compound: NC(=O)Nc1cc(-c2cccc(F)c2)sc1C(=O)N[C@H]1CCCNC1
Method in brief: as §1

[5] = compound: NC(=O)c1cnc(N[C@@H]2CCCC[C@@H]2N)nc1Nc1cccc(-n2nccn2)c1
Method in brief: as §1

[6] = compound: NC1(c2ccc(-c3nc4ccn5c(=O)[nH]nc5c4cc3-c3ccccc3)cc2)CCC1
Method in brief: as §1

[7] = compound: NCC(=O)Nc1ccc(-n2nc(C(F)(F)F)cc2-c2ccc3c(ccc4ccccc43)c2)cc1
Method in brief: as §1

vorinostat = compound: O=C(CCCCCCC(=O)Nc1ccccc1)NO [vorinostat]
Method in brief: as §1

silmitasertib = compound: O=C(O)c1ccc2c(c1)nc(Nc1cccc(Cl)c1)c1ccncc12 [silmitasertib]
Method in brief: as §1

[8] = compound: O=C1NC(=O)C(c2cnc3ccccn23)=C1c1cn2c3c(cc(F)cc13)CN(C(=O)N1CCCCC1)CC2
Method in brief: as §1

entospletinib = compound: c1cn2cc(-c3ccc4cn[nH]c4c3)nc(Nc3ccc(N4CCOCC4)cc3)c2n1 [entospletinib]
Method in brief: as §1

Measured: log2 fold change

RIPK1 (UniProt Q13546)
Chain of UniProt Q13546 (Q13546 whole entry, looked up): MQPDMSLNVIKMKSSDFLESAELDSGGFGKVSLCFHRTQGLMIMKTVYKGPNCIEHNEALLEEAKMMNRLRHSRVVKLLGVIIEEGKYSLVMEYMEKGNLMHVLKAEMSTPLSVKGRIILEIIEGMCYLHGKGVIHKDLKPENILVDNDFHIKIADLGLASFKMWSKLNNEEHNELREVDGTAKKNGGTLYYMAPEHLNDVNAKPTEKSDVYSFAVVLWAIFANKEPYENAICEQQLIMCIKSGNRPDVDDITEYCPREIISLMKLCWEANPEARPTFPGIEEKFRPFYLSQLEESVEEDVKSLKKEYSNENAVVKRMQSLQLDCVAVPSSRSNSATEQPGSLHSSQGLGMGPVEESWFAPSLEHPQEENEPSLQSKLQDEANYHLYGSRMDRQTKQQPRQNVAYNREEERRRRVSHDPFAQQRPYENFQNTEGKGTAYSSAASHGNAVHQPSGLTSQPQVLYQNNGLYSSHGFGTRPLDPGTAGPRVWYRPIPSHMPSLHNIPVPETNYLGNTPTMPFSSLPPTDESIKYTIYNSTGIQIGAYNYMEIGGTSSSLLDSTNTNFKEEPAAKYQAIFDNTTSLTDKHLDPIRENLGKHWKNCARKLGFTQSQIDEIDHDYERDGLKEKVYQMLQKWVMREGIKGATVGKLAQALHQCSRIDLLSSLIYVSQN
active: [2] 0.248 | [3] 0.723 | vorinostat -0.292
inactive: nilotinib -0.053 | [1] -0.014 | dasatinib 0.087 | quisinostat -0.074 | tipifarnib -0.064 | [4] 0.015 | [5] 0.01 | [6] -0.047 | [7] -0.021 | silmitasertib -0.037 | [8] -0.013 | entospletinib 0.011

RAP1B (UniProt P61224)
Chain of UniProt P61224 (P61224 whole entry, looked up): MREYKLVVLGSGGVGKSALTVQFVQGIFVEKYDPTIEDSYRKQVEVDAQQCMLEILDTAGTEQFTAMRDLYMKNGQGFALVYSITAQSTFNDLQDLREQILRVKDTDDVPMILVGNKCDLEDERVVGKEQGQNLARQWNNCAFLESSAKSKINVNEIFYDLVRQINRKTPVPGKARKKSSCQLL
inactive: nilotinib 0.032 | [1] 0 | dasatinib 0.045 | [2] 0.027 | [3] -0.002 | quisinostat -0.007 | tipifarnib -0.034 | [4] -0.007 | [5] -0.029 | [6] -0.025 | [7] 0.048 | vorinostat 0.078 | silmitasertib -0.036 | [8] -0.024 | entospletinib -0.012

RIOK2 (UniProt Q9BVS4)
active: [2] 0.537
inactive: nilotinib 0.002 | [1] 0.034 | dasatinib 0.01 | [3] -0.023 | quisinostat -0.054 | tipifarnib -0.013 | [4] 0.05 | [5] 0.198 | [6] -0.03 | [7] -0.022 | vorinostat -0.098 | silmitasertib 0.096 | [8] 0.008 | entospletinib 0.315

SEC62 (UniProt Q99442)
inactive: nilotinib 0.013 | [1] -0.032 | dasatinib 0.01 | [2] -0.038 | [3] -0.011 | quisinostat 0.083 | tipifarnib -0.055 | [4] -0.045 | [5] -0.007 | [6] -0.01 | [7] 0.036 | vorinostat 0.133 | silmitasertib 0.015 | [8] 0.007 | entospletinib -0.019

REXO4 (UniProt Q9GZR2)
inactive: nilotinib -0.001 | [1] -0.009 | dasatinib -0.008 | [2] 0.021 | [3] 0.008 | quisinostat 0.013 | tipifarnib 0.015 | [4] 0.03 | [5] -0.045 | [6] 0.034 | [7] 0.03 | vorinostat -0.127 | silmitasertib 0.05 | [8] -0.035 | entospletinib 0.067

REL isoform 2 (UniProt Q04864)
active: vorinostat -0.351
inactive: nilotinib 0.009 | [1] -0.032 | dasatinib -0.015 | [2] -0.041 | [3] 0.056 | quisinostat -0.005 | tipifarnib 0.014 | [4] 0.005 | [5] -0.009 | [6] -0.017 | [7] -0.052 | silmitasertib 0.07 | [8] -0.004 | entospletinib 0.019

RANBP6 (UniProt O60518)
Chain of UniProt O60518 (O60518 whole entry, looked up): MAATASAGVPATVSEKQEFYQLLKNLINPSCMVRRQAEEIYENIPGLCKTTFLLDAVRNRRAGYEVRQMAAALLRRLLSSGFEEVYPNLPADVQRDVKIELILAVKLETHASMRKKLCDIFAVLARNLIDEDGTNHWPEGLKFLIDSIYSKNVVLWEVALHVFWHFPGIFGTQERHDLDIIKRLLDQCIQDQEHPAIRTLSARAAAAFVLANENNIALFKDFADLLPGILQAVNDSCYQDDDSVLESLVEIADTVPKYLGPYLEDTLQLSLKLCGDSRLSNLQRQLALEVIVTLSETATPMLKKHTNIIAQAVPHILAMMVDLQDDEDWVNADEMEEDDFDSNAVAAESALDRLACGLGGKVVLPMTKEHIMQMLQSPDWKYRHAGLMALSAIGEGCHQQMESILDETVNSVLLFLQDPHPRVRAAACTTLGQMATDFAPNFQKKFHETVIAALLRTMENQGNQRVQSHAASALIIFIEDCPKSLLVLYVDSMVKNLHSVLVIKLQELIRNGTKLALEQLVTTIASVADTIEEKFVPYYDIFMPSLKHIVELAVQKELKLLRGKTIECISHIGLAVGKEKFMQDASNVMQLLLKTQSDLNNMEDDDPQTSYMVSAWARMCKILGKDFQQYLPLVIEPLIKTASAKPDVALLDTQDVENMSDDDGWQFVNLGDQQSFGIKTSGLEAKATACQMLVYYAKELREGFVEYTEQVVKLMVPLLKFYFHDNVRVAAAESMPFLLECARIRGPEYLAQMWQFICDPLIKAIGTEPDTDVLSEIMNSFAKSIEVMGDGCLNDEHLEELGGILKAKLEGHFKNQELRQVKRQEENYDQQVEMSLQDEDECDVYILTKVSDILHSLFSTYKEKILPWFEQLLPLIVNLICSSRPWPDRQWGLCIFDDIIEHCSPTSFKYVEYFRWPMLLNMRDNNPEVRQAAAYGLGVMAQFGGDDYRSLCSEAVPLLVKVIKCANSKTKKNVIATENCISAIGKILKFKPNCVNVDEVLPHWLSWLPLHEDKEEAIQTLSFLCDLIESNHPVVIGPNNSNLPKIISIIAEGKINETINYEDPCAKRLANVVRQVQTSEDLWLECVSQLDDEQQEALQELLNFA
inactive: nilotinib 0.039 | [1] -0.036 | dasatinib -0.002 | [2] -0.071 | [3] 0.049 | quisinostat -0.063 | tipifarnib -0.072 | [4] 0.055 | [5] 0.062 | [6] -0.06 | [7] 0.013 | silmitasertib 0.054 | [8] 0.041 | entospletinib 0.011
active: vorinostat -0.345

QSER1, A0A3B3IRW6
inactive: nilotinib -0.028 | [1] 0.056 | dasatinib 0.018 | [2] 0.042 | [3] 0.052 | quisinostat -0.117 | tipifarnib -0.048 | [4] 0.064 | [5] -0.027 | [6] -0.048 | [7] -0.013 | silmitasertib 0.038 | [8] 0.033 | entospletinib 0.002
active: vorinostat -0.236

RPS26P11 (UniProt Q5JNZ5)
inactive: nilotinib 0.026 | [1] 0.027 | dasatinib -0.017 | [2] 0.044 | [3] 0.02 | quisinostat -0.151 | tipifarnib 0.004 | [4] -0.036 | [5] 0 | [6] -0.004 | [7] -0.026 | vorinostat 0.114 | silmitasertib 0.049 | [8] -0.113 | entospletinib -0.035

SERINC3 (UniProt Q13530)
Chain of UniProt Q13530 (Q13530 whole entry, looked up): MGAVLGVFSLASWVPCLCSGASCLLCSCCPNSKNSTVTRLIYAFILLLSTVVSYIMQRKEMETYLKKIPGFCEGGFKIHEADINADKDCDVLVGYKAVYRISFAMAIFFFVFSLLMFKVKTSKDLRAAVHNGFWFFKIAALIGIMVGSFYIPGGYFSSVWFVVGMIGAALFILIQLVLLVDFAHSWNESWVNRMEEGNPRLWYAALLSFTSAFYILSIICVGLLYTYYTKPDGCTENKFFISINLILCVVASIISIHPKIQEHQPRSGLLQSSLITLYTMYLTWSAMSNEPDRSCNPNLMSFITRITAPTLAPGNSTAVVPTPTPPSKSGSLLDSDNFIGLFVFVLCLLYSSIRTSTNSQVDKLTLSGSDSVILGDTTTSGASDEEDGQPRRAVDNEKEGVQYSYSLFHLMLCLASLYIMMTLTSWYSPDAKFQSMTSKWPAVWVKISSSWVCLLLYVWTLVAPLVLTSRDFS
inactive: nilotinib 0.022 | [1] 0.023 | dasatinib 0.026 | [2] -0.006 | [3] 0.009 | quisinostat -0.131 | tipifarnib -0.036 | [4] 0.04 | [5] 0.008 | [6] -0.083 | [7] -0.027 | vorinostat 0.019 | silmitasertib -0.012 | [8] 0.017 | entospletinib 0.024

RBM22 (UniProt Q9NW64)
inactive: nilotinib -0.045 | [1] 0.024 | dasatinib -0.072 | [2] -0.006 | [3] 0.057 | quisinostat -0.022 | tipifarnib -0.036 | [4] -0.027 | [5] 0.01 | [6] 0.033 | [7] 0.024 | silmitasertib 0 | [8] -0.053 | entospletinib -0.023
active: vorinostat -0.23

RAB27A (UniProt P51159)
Chain of UniProt P51159 (P51159 whole entry, looked up): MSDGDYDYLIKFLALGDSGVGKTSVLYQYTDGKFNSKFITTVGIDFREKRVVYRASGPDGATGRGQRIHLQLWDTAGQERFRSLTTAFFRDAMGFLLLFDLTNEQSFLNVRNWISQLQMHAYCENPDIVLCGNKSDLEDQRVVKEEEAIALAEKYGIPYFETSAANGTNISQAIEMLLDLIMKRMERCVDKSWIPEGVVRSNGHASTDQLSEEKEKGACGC
inactive: nilotinib -0.018 | [1] 0.02 | dasatinib 0.022 | [2] -0.059 | [3] 0.003 | quisinostat 0.037 | tipifarnib 0.038 | [4] -0.024 | [5] 0.014 | [6] 0.021 | [7] -0.033 | vorinostat -0.08 | silmitasertib 0.066 | [8] -0.009 | entospletinib 0.023

SEC24D isoform 2 (UniProt O94855)
inactive: nilotinib -0.006 | [1] -0.016 | dasatinib -0.004 | [2] -0.029 | [3] 0.002 | quisinostat 0.01 | tipifarnib 0.001 | [4] -0.012 | [5] -0.004 | [6] 0.006 | [7] -0.017 | silmitasertib 0.037 | [8] -0.013 | entospletinib -0.003
active: vorinostat -0.251

SCAF1 (UniProt Q9H7N4)
Chain of UniProt Q9H7N4 (Q9H7N4 whole entry, looked up): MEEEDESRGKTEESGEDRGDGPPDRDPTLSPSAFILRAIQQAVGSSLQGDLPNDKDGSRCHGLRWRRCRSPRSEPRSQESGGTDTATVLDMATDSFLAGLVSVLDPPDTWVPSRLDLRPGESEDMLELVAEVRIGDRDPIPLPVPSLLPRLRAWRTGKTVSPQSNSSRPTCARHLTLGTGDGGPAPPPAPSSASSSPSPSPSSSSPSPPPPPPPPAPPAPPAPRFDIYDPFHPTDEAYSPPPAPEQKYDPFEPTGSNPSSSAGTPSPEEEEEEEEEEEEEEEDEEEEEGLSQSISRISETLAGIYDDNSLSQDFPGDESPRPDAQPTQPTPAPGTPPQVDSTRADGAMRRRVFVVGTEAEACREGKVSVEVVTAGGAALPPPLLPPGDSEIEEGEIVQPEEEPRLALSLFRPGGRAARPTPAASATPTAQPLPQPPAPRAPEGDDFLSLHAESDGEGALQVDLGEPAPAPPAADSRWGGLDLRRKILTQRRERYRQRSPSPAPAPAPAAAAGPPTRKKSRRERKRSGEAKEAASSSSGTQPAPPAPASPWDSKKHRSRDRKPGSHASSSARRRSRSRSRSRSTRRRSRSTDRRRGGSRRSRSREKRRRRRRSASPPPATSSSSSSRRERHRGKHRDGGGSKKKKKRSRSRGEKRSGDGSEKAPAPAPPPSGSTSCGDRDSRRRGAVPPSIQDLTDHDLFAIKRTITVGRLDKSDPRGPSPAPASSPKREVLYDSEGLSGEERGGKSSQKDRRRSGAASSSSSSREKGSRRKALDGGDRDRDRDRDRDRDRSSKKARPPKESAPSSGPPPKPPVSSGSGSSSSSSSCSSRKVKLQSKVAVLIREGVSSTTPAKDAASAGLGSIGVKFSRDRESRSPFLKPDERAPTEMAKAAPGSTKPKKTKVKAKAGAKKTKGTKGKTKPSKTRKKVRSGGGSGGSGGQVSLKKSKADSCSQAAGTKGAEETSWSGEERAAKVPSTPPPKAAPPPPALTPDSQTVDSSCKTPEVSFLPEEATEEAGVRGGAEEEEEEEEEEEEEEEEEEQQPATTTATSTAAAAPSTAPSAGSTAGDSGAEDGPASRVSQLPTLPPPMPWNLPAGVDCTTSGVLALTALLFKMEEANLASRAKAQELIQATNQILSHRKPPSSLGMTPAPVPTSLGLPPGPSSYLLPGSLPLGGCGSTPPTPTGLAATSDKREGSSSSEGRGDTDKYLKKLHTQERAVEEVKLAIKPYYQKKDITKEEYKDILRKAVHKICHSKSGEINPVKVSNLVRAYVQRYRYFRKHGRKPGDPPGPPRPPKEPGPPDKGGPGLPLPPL
inactive: nilotinib -0.053 | [1] 0.115 | dasatinib -0.018 | [2] -0.13 | [3] -0.042 | quisinostat -0.019 | tipifarnib -0.06 | [4] -0.028 | [5] -0.014 | [6] 0.1 | [7] -0.172 | vorinostat -0.076 | silmitasertib 0.042 | [8] -0.04 | entospletinib 0.025

RBM8A (UniProt Q9Y5S9)
inactive: nilotinib -0.005 | [1] 0.025 | dasatinib 0.023 | [2] 0.004 | [3] 0.067 | quisinostat 0.187 | tipifarnib 0.051 | [4] -0.016 | [5] 0 | [6] 0.108 | [7] -0.113 | vorinostat 0.103 | silmitasertib 0.042 | [8] -0.046 | entospletinib -0.019

RPL27 (UniProt P61353)
inactive: nilotinib 0.022 | [1] -0.029 | dasatinib -0.049 | [2] 0.01 | [3] 0 | quisinostat 0.054 | tipifarnib -0.01 | [4] -0.017 | [5] -0.023 | [6] 0.012 | [7] 0.014 | vorinostat 0.129 | silmitasertib 0.03 | [8] 0.013 | entospletinib 0.009

RFC4 (UniProt P35249)
Chain of UniProt P35249 (P35249 whole entry, looked up): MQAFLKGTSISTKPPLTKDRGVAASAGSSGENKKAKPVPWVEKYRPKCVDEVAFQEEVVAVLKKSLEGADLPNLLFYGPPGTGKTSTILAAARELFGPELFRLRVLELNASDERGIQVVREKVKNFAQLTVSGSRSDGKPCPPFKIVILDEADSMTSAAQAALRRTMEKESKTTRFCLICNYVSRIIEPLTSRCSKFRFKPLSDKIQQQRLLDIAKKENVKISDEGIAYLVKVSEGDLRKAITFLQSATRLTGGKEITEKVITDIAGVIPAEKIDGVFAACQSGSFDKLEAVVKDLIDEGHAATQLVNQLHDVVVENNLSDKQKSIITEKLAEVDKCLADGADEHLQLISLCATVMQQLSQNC
active: vorinostat -0.423
inactive: nilotinib 0.001 | [1] -0.029 | dasatinib -0.068 | [2] -0.002 | [3] 0.047 | quisinostat -0.016 | tipifarnib -0.004 | [4] 0.03 | [5] 0.015 | [6] -0.011 | [7] 0.013 | silmitasertib 0.033 | [8] 0.008 | entospletinib 0.006

RCC1 isoform 2 (UniProt P18754)
Chain of UniProt P18754 (P18754 whole entry, looked up): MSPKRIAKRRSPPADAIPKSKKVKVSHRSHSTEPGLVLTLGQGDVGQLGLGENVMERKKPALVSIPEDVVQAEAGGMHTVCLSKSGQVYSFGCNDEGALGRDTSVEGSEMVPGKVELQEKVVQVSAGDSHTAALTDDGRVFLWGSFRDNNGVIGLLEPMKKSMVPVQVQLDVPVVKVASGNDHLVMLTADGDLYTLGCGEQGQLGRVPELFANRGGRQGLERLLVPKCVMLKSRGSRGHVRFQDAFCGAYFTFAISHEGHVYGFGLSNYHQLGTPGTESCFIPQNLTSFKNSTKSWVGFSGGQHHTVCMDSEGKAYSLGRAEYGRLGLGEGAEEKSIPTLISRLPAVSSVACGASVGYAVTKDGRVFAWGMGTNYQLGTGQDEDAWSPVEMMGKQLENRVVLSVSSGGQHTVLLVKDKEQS
inactive: nilotinib 0.024 | [1] -0.024 | dasatinib -0.071 | [2] 0.021 | [3] 0.034 | quisinostat 0.001 | tipifarnib -0.011 | [4] 0.027 | [5] -0.02 | [6] -0.043 | [7] 0.009 | silmitasertib 0.034 | [8] 0.051 | entospletinib -0.014
active: vorinostat -0.381

RBM23 isoform 2 (UniProt Q86U06)
inactive: nilotinib 0.172 | [1] 0.021 | dasatinib -0.004 | [2] -0.065 | [3] -0.061 | quisinostat -0.047 | tipifarnib -0.168 | [4] -0.024 | [5] -0.056 | [6] 0.021 | [7] 0.121 | vorinostat -0.334 | silmitasertib -0.019 | [8] -0.113 | entospletinib 0.037

SCD (UniProt O00767)
inactive: nilotinib -0.007 | [1] -0.017 | dasatinib 0.01 | [2] -0.01 | [3] 0.007 | quisinostat -0.144 | tipifarnib -0.077 | [4] -0.023 | [5] -0.183 | [6] 0.03 | [7] -0.045 | vorinostat 0.021 | silmitasertib -0.057 | [8] -0.028 | entospletinib 0.017

SEC61G (UniProt P60059)
Chain of UniProt P60059 (P60059 whole entry, looked up): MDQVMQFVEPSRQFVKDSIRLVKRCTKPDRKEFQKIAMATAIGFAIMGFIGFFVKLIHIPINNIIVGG
inactive: nilotinib -0.007 | [1] -0.061 | dasatinib 0 | [2] 0.089 | [3] -0.033 | quisinostat -0.045 | tipifarnib 0.134 | [4] -0.01 | [5] 0.023 | [6] 0.053 | [7] -0.047 | vorinostat 0.005 | silmitasertib 0.013 | [8] 0.232 | entospletinib -0.034
